Reference: PubChem BioAssay AID651871 (Sanford-Burnham Center for Chemical Genomics, 2012)
“And” between values parts separate entries of the source, which are not always exact repeats. Identical values can stand only once.

Test system: HL-1
Experiment: cardiomyocyte survival under oxidative or metabolic stress – cell-based, panel, H9c2 and HL-1, ATP luminescence, set 2, SAR follow-up (AID 651871);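 also: cells exposed to stressor for 2 h before ATP readout; reference of the scale not given here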
Conditions: H9c2/HL-1 cardiomyocytes, H2O2 oxidative stress; with H2O2, run 1, at 79 µM (top of the series)

Row | Compound | activity (protection/inhibition)
1 | COc1ccc2c(c1OC)C(=O)N1c3ccccc3C(=O)N(Cc3cccc(Cl)c3Cl)C21 (centres undefined) | -0.863% and -7.11% and 4.56%
2 | CCOC(=O)c1cccc(NC(=O)CNC(=O)c2cc(-c3cc(OC)c(OC)c(OC)c3)nc3ccccc23)c1 | 56.7%
3 | COc1cc(-c2cc(C(=O)Nc3cccc(C(=O)NCc4ccccc4)c3)c3ccccc3n2)cc(OC)c1OC | 34.6%
4 | COc1ccc2nc(-c3cc(OC)c(OC)c(OC)c3)cc(C(=O)NCC(=O)Nc3ccc(C(C)=O)cc3)c2c1 | 41.2% and 24.9%
